Sampled rows, rich in hits. Any-hit rate of the full collection: about 19%.
TDP1 cell CPT = DT40-hTDP1 cell growth loss with CPT | chicken DT40 Tdp1-/-;hTDP1 cells + 20 nM CPT, ATP luminescence, 48 h | Potency, µM (series often up to 46.2 µM), hits mostly inhibitors | actives 12% (n = 420,000); also: nearly all actives have a fitted effect of over 55% in size
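Chicken DT40 Tdp1-/- cells stably complemented with human TDP1 were seeded at 400 cells/well in medium containing 20 nM camptothecin, exposed to pin-transferred compounds, and grown at 37 °C for at least 48 hr. Viability was read as ATP luminescence.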
KB-V1 MDR tox = kills drug-selected multidrug resistant KB-V1 cells | AID 1347076 | Potency, µM (series often up to 46.1 µM), most hits filed as cytotoxic | actives 3.4% (n = 400,000) | KB-V1 MDR cells viability, CellTiter-Glo, 72 h; also: nearly all actives have a fitted effect of over 60% in size
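Cells of the MDR subline KB-V1 are plated, dosed with compound at multiple concentrations, and incubated 72 h at 37 degrees C; CellTiter-Glo is then added and luminescence read after 10 min.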
TDP1 cell noCPT = qHTS for Inhibitors of human tyrosyl-DNA phosphodiesterase 1 (TDP1): qHTS in cells in absence of CPT | DT40 Tdp1-/- hTDP1 cells, no CPT, ATP luminescence, 48 h | actives 15% (n = 420,000) | Potency, µM (doses to about 46.2 µM), most hits filed as inhibitors; also: nearly all actives have a fitted effect of over 55% in size
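Compound effects on proliferation are scored in DT40 Tdp1-/-;hTDP1 cells in the absence of CPT. ATP levels (CellTiter-Glo luminescence) are recorded after a ≥48 hr, 37 °C incubation.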
KB-3-1 cytotox = KB-3-1 parental cell cytotoxicity. actives 1.4% (n = 400,000). KB-3-1 viability, CellTiter-Glo ATP luminescence, 72 h. AID 1347075. Potency, µM (highest dose often 46.1 µM), actives largely listed as cytotoxic; also: nearly all actives have a fitted effect of over 60% in size
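Cytotoxicity in the drug-sensitive parental line KB-3-1 was scored as loss of CellTiter-Glo luminescence following 72 h incubation with compound. Values come from curve fitting of normalized concentration-response data.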
HT1080NT lethal = kills 2HG-producing HT-1080-NT fibrosarcoma cells; HT-1080-NT fibrosarcoma viability, CellTiter-Glo ATP luminescence, 48 h; Potency, µM (series often up to 46.1 µM), actives largely listed as cytotoxic; actives 1.6% (n = 360,000);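 also: NT is the 2HG producing partner of a matched IDH1 knockdown line; nearly all actives have a fitted effect of over 55% in size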
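A 48-hour cytotoxicity screen used HT-1080-NT cells plated 2 hours before compound delivery. ATP-based CellTiter-Glo luminescence measured viability, normalized to DMSO and no-cell controls.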
HT1080 IDH1KD tx = kills HT-1080 cells with IDH1 knockdown | actives 2% (n = 360,000) | Potency, µM (doses to about 46.1 µM), usual class: cytotoxic | HT-1080 IDH1 knockdown viability, ATP luminescence, 48 h
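HT-1080-IDH1KD cells (IDH1 knocked down), 750/well in RPMI with 5% FBS, treated with compound 48 h at 37 degrees C. Viability by CellTiter-Glo luminescence, normalised to DMSO and no-cell wells; concentration-response curves classed.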
Large screens that a line does not name were inactive. Calls follow the shape of the dose curve; as a rule, active = well fitted curve in the direction sought with a large enough effect; inconclusive = small, poorly fitted or top-dose-only effect, or another doubt; inactive = no such curve, though single readings can be large; an effect the other way counts as inactive or inconclusive.

O=C(NC(=S)Nc1ccc(Oc2ccccc2)cc1)c1ccc(Cl)cc1	TDP1 cell CPT inconclusive, KB-V1 MDR tox inconclusive, TDP1 cell noCPT 23µM, HT1080NT lethal inconclusive
CC1(C)Cc2c(sc(NC(=O)c3ccc4ncsc4c3)c2C(N)=O)C(C)(C)N1	TDP1 cell CPT inconclusive, KB-V1 MDR tox inconclusive, TDP1 cell noCPT inconclusive, KB-3-1 cytotox inconclusive, HT1080NT lethal 23µM, HT1080 IDH1KD tx 23µM
CC(C)(C)OC(=O)N1CCC[C@H]1c1nnc(SCc2ccc(Cl)cc2Cl)o1	TDP1 cell CPT inconclusive, KB-V1 MDR tox inconclusive, TDP1 cell noCPT 15µM, HT1080 IDH1KD tx inconclusive
O=C(NCc1ccc(Cl)cc1)N1CCN(Cc2ccccc2)CC1	TDP1 cell CPT 23.1µM, KB-V1 MDR tox 16.4µM, TDP1 cell noCPT inconclusive, KB-3-1 cytotox inconclusive, HT1080 IDH1KD tx inconclusive
c1cn2c(-c3ccc(N4CCOCC4)cc3)cncc2n1	none
CC(=NNC(=S)N1CCCC1)c1ccccn1	KB-V1 MDR tox inconclusive, KB-3-1 cytotox inconclusive, HT1080NT lethal inconclusive, HT1080 IDH1KD tx inconclusive
CCOC(=O)c1cc(C(=O)NC(C)c2ccccc2)c(=O)[nH]c1C (configuration not stated)	none
CC(=O)c1ccc(N2CCN(C(=O)CCCn3c(=O)[nH]c4ccc(Br)cc4c3=O)CC2)cc1	TDP1 cell CPT 15µM, TDP1 cell noCPT 13µM
COC(=O)c1cnn(-c2ccccc2)c1/C=N/NC(=S)Nc1ccccc1	TDP1 cell CPT inconclusive, TDP1 cell noCPT 21µM
Cc1ccc2c(CN3CCN(Cc4ccccc4)CC3)cc(=O)oc2c1C	TDP1 cell CPT inconclusive, TDP1 cell noCPT 18µM
O=C(c1cccc2ccccc12)C1CCCN(C(=O)CCc2cnccn2)C1 (configuration not stated)	TDP1 cell CPT inconclusive, TDP1 cell noCPT 8.2µM
O=C(NCC(c1ccc(F)cc1)N1CCOCC1)c1ccco1 (configuration not stated)	none
O=C(CSc1ccccc1Cl)c1ccco1	TDP1 cell CPT 21µM, TDP1 cell noCPT 8.2µM
O=[N+]([O-])c1ccc(O)c(NC(=S)Nc2ccccc2)c1	HT1080 IDH1KD tx inconclusive
Cc1ccc(C)c(NC(=S)N2CCC(NC(=O)c3ccco3)CC2)c1	KB-V1 MDR tox inconclusive
CCOC(=O)c1cccc(NC(=O)CN(c2ccc(OC)cc2)S(=O)(=O)c2c(C)noc2C)c1	KB-V1 MDR tox 9.2µM, TDP1 cell noCPT inconclusive
COc1ccc(N(CC(=O)Nc2cc(OC)cc(OC)c2)S(=O)(=O)c2c(C)noc2C)cc1	TDP1 cell CPT 7.31µM, TDP1 cell noCPT 5.8µM, KB-3-1 cytotox inconclusive (no result: HT1080NT lethal, HT1080 IDH1KD tx)
COc1ccc(C)cc1NC(=O)Cn1c(=O)ccc2cc(S(=O)(=O)N3CCCC3)ccc21	TDP1 cell CPT 21µM, TDP1 cell noCPT 21µM (no result: HT1080NT lethal, HT1080 IDH1KD tx)
NC(=S)N=Nc1c(O)[nH]c2cc(F)c(F)cc12	KB-V1 MDR tox inconclusive, TDP1 cell noCPT inconclusive
COC(=O)c1cnc(Nc2nc(C(N)Cc3ccccc3)cs2)nc1C(F)(F)F (configuration not stated)	TDP1 cell CPT 23.1µM, KB-V1 MDR tox inconclusive, TDP1 cell noCPT 20.6µM, KB-3-1 cytotox inconclusive, HT1080NT lethal inconclusive, HT1080 IDH1KD tx inconclusive
CC1CCN(CCCNC(=O)CN2C(=O)CSc3ccc(S(=O)(=O)N4CCC(C)CC4)cc32)CC1	TDP1 cell CPT inconclusive, TDP1 cell noCPT 15µM
Cc1ccc(-n2cnc(N)c2C(=O)c2cccc([N+](=O)[O-])c2)cc1	TDP1 cell CPT inconclusive, KB-V1 MDR tox inconclusive, TDP1 cell noCPT 29µM
COc1ccc(C2C(=O)N(C3CCCCC3)CC(=O)N2CCC2=CCCCC2)cc1 (configuration not stated)	TDP1 cell CPT inconclusive, TDP1 cell noCPT 16µM (no result: KB-V1 MDR tox, KB-3-1 cytotox, HT1080NT lethal, HT1080 IDH1KD tx)
COc1ccc(OC)c(Nc2cc(C)nc3ccc(C)cc23)c1	TDP1 cell CPT 4.6µM, KB-V1 MDR tox 5.2µM, TDP1 cell noCPT 5.2µM, KB-3-1 cytotox 7.3µM, HT1080NT lethal 5.2µM, HT1080 IDH1KD tx 3.7µM
N#CC1=C(N)c2ccccc2CC12CCCCC2	TDP1 cell CPT inconclusive, TDP1 cell noCPT inconclusive
C[C@@H]1CN(Cc2ccc3c(c2)CN(C(=O)CCc2nc4ccc(F)cc4[nH]2)CCO3)C[C@H](C)O1	none (no result: KB-V1 MDR tox, KB-3-1 cytotox, HT1080NT lethal, HT1080 IDH1KD tx)
CCCC[C@@H]1C[C@H]1[C@@H](NC(=O)c1ccco1)c1ccccc1C(F)(F)F	TDP1 cell CPT inconclusive, TDP1 cell noCPT inconclusive
Cc1onc(-c2ccccc2)c1C(=O)N/N=C/c1ccccc1OC(C)C	none
CC1CCN(C(=O)c2cc3ccccc3o2)CC1	KB-V1 MDR tox inconclusive
CCOc1ccc(C2=NC(c3ccncc3)=Nc3ccc(C)cc3N2)cc1OCC	TDP1 cell CPT inconclusive, TDP1 cell noCPT 18µM (no result: HT1080NT lethal, HT1080 IDH1KD tx)
Cc1cc(C)n(CCCNC(=O)c2ccc(C)o2)n1	none
C=CCC[C@H](Cc1ccc(F)cc1)C(=O)OC[C@@H](C)NC(=O)[C@@H](CC=C)CC(=O)N[C@@H](CO)Cc1ccccc1	TDP1 cell CPT inconclusive, TDP1 cell noCPT 15µM
COc1ccc(C2Nc3ccccc3C(=O)N2c2ccc(F)cc2)cc1COc1ccc(NC(C)=O)cc1 (configuration not stated)	TDP1 cell CPT inconclusive, TDP1 cell noCPT 25µM (no result: HT1080NT lethal, HT1080 IDH1KD tx)
COc1ccccc1NC(=O)Nc1nc2ccc(S(N)(=O)=O)cc2s1	TDP1 cell CPT inconclusive, TDP1 cell noCPT inconclusive
COc1ccc(C)cc1NCC(=O)Nc1ccc(C(C)(C)C)cc1	TDP1 cell CPT inconclusive, TDP1 cell noCPT inconclusive
Cn1c(=O)n(C)c2cc([N+](=O)[O-])c(N3CCN(S(=O)(=O)c4ccc(C(C)(C)C)cc4)CC3)cc21	TDP1 cell CPT 21µM, TDP1 cell noCPT inconclusive
OCCN1CCN(C(c2ccc(Cl)cc2Cl)c2sc3nc(-c4ccco4)nn3c2O)CC1 (configuration not stated)	KB-V1 MDR tox inconclusive (no result: HT1080NT lethal, HT1080 IDH1KD tx)
C=CCNC(=S)Nc1nc2c(cc1C(=O)OCC)CCCC2	TDP1 cell CPT inconclusive, TDP1 cell noCPT 23.1µM
